Experimental findings from PubChem BioAssay (Tox21) are described below.

Molecules are shown by their SMILES. Values without a mark were called inactive. Records with an inconclusive call do not appear. Active and inactive are the calls of the source. Unless noted, the call rests on the fitted dose curve; in most records, active means well fitted curve in the direction sought with a large enough effect in the repeat runs; inconclusive means weak or mixed curves; inactive means no such curve, though single readings can be large; an effect the other way counts as inactive or inconclusive.

Assay [1] is described as follows: qHTS assay to test for compound auto fluorescence at 535 nm (green) in HEK293 cells (AID 720680).
Assay [2] in a line: qHTS assay to test for compound auto fluorescence at 460 nm (blue) in HEK293 cell free culture (AID 720681). Put shortly: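 Test compounds were pinned into cell-free culture medium (DMEM with 10% FBS) and fluorescence was read directly at Ex/Em 405/460 nm. Signals were expressed as fluorescence equivalents of triamterene, with DMSO vehicle as control.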
Assay [3] is described as follows: qHTS assay to test for compound auto fluorescence at 535 nm (green) in HEK293 cell free culture (AID 720682). Put shortly: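 No cells present: wells hold DMEM supplemented with 10% FBS, into which compound or vehicle is pinned. Green emission is then recorded (485 nm excitation, 535 nm emission) and scaled to fluorescein.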
Assay [4] is described as follows: qHTS assay to test for compound auto fluorescence at 590 nm (red) in HEK293 cell free culture (AID 720683). Summed up: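 Tox21 10K library compounds were pinned into cell-free DMEM with 10% FBS and fluorescence was read at excitation 540 nm. Activity is expressed as Rose Bengal sodium equivalency.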
Assay [5] in a line: qHTS assay to test for compound auto fluorescence at 590 nm (red) in HepG2 cell free culture (AID 720684). Summed up:
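Red fluorescence (540 nm excitation, 590 nm emission) was measured after compound transfer into cell-free MEM supplemented with 10% FBS. Values are equivalencies against Rose Bengal sodium.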

The nature of assay [6]: qHTS assay to test for compound auto fluorescence at 460 nm (blue) in HepG2 cell free culture (AID 720685). Summed up:
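Compound (23 nL) or DMSO pinned into cell-free MEM with 10% FBS; blue fluorescence read at 405/460 nm excitation/emission, expressed as auto-fluorescence equivalency to triamterene.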

A short description of assay [7]: qHTS assay to test for compound auto fluorescence at 535 nm (green) in HepG2 cell free culture (AID 720686).
A short description of assay [8]: qHTS assay to test for compound auto fluorescence at 460 nm (blue) in HepG2 cells (AID 720687). Summed up: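 Cells (2,000/well in MEM with 10% FBS) attached overnight at 37 C, then were exposed to compound or DMSO for 1 hr at 37 C, 5% CO2. Fluorescence read at Ex/Em 405/460 nm, expressed as triamterene-equivalent signal.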
In assay [9] the target is Glucocorticoid receptor (Homo sapiens) (UniProt P04150). Description: qHTS assay to identify small molecule agonists of the glucocorticoid receptor (GR) signaling pathway (AID 720691; active means well fitted activation curve with a large enough effect in the signal ratio in the repeat runs, not every such curve was filed as active; the % refers to the signal ratio). The following applies: GR-bla HeLa, beta-lactamase reporter ratio, 18 h; activation: at 62.4 µM (top of the series). Summed up:
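Agonist mode in a HeLa line carrying a GRE-controlled beta-lactamase reporter. Compounds act for 18 h at 37 C before a 2 h room-temperature FRET substrate step and fluorescence reading.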

For assay [10] the target is unchanged. Description: qHTS assay to identify small molecule antagonists of the glucocorticoid receptor (GR) signaling pathway (AID 720692; active means well fitted inhibition curve with a large enough effect in the signal ratio in the repeat runs, not every such curve was filed as active; the % refers to the signal ratio; further: potency means the concentration at half of the fitted maximal effect). Summed up:
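Cells plated, rested 4 h at 37 C/5% CO2; compounds in DMSO pin-transferred; dexamethasone added to 5 nM final; 18 h at 37 C; B/G FRET substrate added, 2 h room temperature; fluorescence measured.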

Assay [11] is described as follows: qHTS assay to identify small molecule antagonists of the glucocorticoid receptor (GR) signaling pathway - cell viability counter screen (AID 720693). Further: nearly all actives have a fitted effect of over 55% in size. Further: potency means the concentration at half of the fitted maximal effect.
A short description of assay [12]: qHTS assay for identifying genotoxic compounds that show differential cytotoxicity against isogenic chicken DT40 cell lines with known DNA damage response pathways - wild type cell line (AID 743012). Further: nearly all actives have a fitted effect of over 60% in size. Further: potency means the concentration at half of the fitted maximal effect. Put shortly:
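Cells (DT40 wild type, 300/well) are treated with DMSO-dissolved compounds after a ~0.5 h pre-incubation and kept 40 h at 37 C/5% CO2. Viability is then measured by CellTiter-Glo luminescence following 30 min at room temperature.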

A short description of assay [13]: qHTS assay for identifying genotoxic compounds that show differential cytotoxicity against isogenic chicken DT40 cell lines with known DNA damage response pathways - Rev3 mutant cell line (AID 743014). Further: nearly all actives have a fitted effect of over 55% in size. Further: potency means the concentration at half of the fitted maximal effect.
The nature of assay [14]: qHTS assay for identifying genotoxic compounds that show differential cytotoxicity against isogenic chicken DT40 cell lines with known DNA damage response pathways - Rad54/Ku70 mutant cell line (AID 743015). Further: nearly all actives have a fitted effect of over 60% in size. Further: potency means the concentration at half of the fitted maximal effect.
Assay [15] in a line: qHTS assay to identify small molecule antagonists of the androgen receptor (AR) signaling pathway - cell viability counter screen (AID 743033; further: nearly all actives have a fitted effect of over 45% in size; further: potency means the concentration at half of the fitted maximal effect).
Assay [16] concerns the target Androgen receptor (Homo sapiens) (UniProt P10275). The assay can be described thus: qHTS assay to identify small molecule antagonists of the androgen receptor (AR) signaling pathway (AID 743035; active means well fitted inhibition curve with a large enough effect in the signal ratio in the repeat runs, not every such curve was filed as active; the % refers to the signal ratio). Summed up:
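Antagonism is scored as loss of R1881-driven beta-lactamase reporter expression in HEK293 cells carrying the reporter under a UAS element, after 16 h co-treatment at 37C and a 2 h room-temperature FRET substrate read.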

Assay [17] has the same target. The assay can be described thus: qHTS assay to identify small molecule agonists of the androgen receptor (AR) signaling pathway (AID 743036; active means well fitted activation curve with a large enough effect in the signal ratio in the repeat runs, with a control signal flat, not every such curve was filed as active; the % refers to the signal ratio). Summed up:
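Quantitative HTS of the Tox21 10K library in HEK293 cells bearing a stably integrated UAS-controlled beta-lactamase reporter. Compound exposure lasted 16 h at 37C. Reporter activity was detected by FRET substrate fluorescence after 2 h at room temperature.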

For assay [18] the target is unchanged. The assay can be described thus: qHTS assay to identify small molecule agonists of the androgen receptor (AR) signaling pathway using the MDA cell line (AID 743040; further: nearly all actives have a fitted effect of over 20% in size). Put shortly:
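MDA-kb2 breast carcinoma cells stably carrying an MMTV-driven luciferase reporter (AR- and GR-responsive) were seeded and held 5 h at 37C, 0% CO2, then exposed to compounds in DMSO for 16 h. Luminescence was read 30 min after ONE-Glo addition.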

Assay [19] is described as follows: qHTS assay to identify small molecule antagonists of the androgen receptor (AR) signaling pathway using the MDA cell line - cell viability counter screen (AID 743041; further: nearly all actives have a fitted effect of over 45% in size; further: potency means the concentration at half of the fitted maximal effect). Put shortly:
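MDA-kb2 AR-luc human breast carcinoma cells (MMTV-luciferase, AR/GR responsive) were treated with compounds plus R1881 agonist for 16 h at 37 °C. Viability was read as CellTiter-Fluor fluorescence in the same wells as the reporter assay.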

The target of assay [20] is Androgen receptor (Homo sapiens) (UniProt P10275). The assay can be described thus: qHTS assay to identify small molecule antagonists of the androgen receptor (AR) signaling pathway using the MDA cell line (AID 743042; further: nearly all actives have a fitted effect of over 55% in size). Put shortly: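 MDA-kb2 cells (human breast carcinoma, stably carrying an MMTV-luciferase reporter responsive to AR and GR) were plated at 3,000 cells/well and preincubated 5 hr at 37C, then given compound plus R1881 agonist for 16 h. ONE-Glo luminescence was read.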
Chain of Androgen receptor (Homo sapiens) (P10275 whole entry, looked up): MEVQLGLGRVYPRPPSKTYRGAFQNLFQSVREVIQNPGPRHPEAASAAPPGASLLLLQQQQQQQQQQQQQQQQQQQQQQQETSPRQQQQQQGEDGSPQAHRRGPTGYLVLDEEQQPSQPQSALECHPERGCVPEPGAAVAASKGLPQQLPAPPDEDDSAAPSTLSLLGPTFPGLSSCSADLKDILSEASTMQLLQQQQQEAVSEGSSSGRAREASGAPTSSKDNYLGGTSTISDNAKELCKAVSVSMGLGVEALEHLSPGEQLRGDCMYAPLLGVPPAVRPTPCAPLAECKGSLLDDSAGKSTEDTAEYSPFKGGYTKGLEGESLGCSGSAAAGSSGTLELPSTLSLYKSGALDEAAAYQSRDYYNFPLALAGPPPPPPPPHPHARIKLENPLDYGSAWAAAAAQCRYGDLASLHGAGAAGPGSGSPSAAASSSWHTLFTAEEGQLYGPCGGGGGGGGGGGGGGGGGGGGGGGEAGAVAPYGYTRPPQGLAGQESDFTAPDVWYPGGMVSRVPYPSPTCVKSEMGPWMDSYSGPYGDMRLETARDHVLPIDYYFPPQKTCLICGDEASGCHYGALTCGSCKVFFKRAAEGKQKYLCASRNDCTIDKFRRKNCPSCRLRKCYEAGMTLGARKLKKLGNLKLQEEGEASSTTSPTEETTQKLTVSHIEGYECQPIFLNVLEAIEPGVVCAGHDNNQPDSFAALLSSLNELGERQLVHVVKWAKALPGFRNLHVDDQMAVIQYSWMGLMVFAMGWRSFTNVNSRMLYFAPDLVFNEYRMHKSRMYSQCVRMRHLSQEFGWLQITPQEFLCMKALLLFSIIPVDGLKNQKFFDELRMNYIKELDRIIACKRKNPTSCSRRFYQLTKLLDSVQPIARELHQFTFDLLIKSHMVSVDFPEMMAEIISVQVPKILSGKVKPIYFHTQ

Chain of Glucocorticoid receptor (Homo sapiens) (P04150 whole entry, looked up): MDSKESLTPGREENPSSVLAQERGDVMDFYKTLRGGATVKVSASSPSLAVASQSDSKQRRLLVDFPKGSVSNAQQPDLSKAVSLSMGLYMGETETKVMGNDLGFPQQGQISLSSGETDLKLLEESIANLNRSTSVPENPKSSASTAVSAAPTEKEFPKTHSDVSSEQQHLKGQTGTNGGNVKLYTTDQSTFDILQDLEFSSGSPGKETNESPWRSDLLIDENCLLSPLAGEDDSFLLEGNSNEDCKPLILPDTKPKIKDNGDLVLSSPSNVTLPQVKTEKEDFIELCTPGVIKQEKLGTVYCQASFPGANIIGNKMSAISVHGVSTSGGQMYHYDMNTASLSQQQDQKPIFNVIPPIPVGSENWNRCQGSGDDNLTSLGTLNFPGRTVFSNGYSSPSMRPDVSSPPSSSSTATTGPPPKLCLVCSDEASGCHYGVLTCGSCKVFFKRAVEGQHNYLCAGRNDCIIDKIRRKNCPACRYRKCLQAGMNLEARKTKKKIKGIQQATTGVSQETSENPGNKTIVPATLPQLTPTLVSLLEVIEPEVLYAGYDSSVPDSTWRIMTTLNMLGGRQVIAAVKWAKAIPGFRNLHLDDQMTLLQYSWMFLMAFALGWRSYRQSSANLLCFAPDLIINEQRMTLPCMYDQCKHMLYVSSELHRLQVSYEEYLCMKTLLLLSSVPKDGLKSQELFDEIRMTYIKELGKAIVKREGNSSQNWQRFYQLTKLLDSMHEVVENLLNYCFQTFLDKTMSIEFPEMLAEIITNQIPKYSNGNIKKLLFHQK

On to `O=NN(CCO)CCO`, for which the compound was classed as inactive in assay [1], in assay [3], in [4], in assay [5], in [17] and in [18]. The Potency entry in assay [2], in assay [6], in assay [7], in assay [8], in assay [9] and in [10] was “inactive” each time. Moreover, the Potency result in [11], in [12], in [13], in [14], in assay [15] and in assay [16] was “inactive” in each case. The Potency result in [19] and in [20] was “inactive” throughout.
For the compound `O=C(NC(=O)c1ccccc1Cl)Nc1ccc(OC(F)(F)F)cc1`, the outcome in assay [1], in [3], in assay [4], in assay [5] and in [18] was inactive. Further, the Potency entry in assay [2], in assay [6], in assay [7], in assay [8], in assay [9] and in assay [10] was “inactive” each time. Moreover, the Potency result in assay [11], in assay [12], in [14], in assay [15], in assay [16] and in assay [19] was “inactive” each time. The Potency entry in assay [20] was “inactive”.
Consider `Cc1c([N+](=O)[O-])cc2c(c1[N+](=O)[O-])C(C)(C)CC2(C)C`, for which the compound was classed as inactive in [1], in assay [3], in [4] and in assay [5]. Moreover, the Potency result in [2], in assay [6], in assay [7], in assay [8], in assay [9] and in assay [10] was “inactive” throughout. For the same compound, the Potency entry in assay [11], in assay [12], in [14] and in [19] was “inactive” in each case.
Take `O=[N+]([O-])c1ccc(CCl)cc1`: the compound was called inactive in assay [1], in [3], in assay [4] and in [5]. Besides, the Potency entry in [2], in assay [6], in [7], in assay [8], in assay [9] and in [10] was “inactive” in each case. Besides, the Potency result in assay [11], in assay [12], in assay [13], in assay [15] and in assay [19] was “inactive” throughout.
Regarding `CCCCON=O`, the compound was called inactive in [1], in assay [3], in assay [4] and in assay [5]. In addition, the Potency result in assay [2], in assay [6], in assay [7], in assay [8], in [9] and in assay [10] was “inactive” in each case. Moreover, the Potency result in [11], in [12], in assay [13], in assay [14], in assay [15] and in assay [19] was “inactive” throughout.
For the compound `CCOC(=O)Cc1ccccc1`, the compound was classed as inactive in assay [1], in [3], in assay [4], in assay [5], in [17] and in assay [18]. In addition, the Potency entry in assay [2], in assay [6], in assay [7], in assay [8], in assay [9] and in [10] was “inactive” each time. Also, the Potency result in assay [11], in assay [12], in assay [13], in assay [14], in [15] and in assay [16] was “inactive” each time. Besides, the Potency result in assay [19] and in assay [20] was “inactive” each time.
In the case of `c1cc[n+]2c(c1)-c1cccc[n+]1CC2`, the outcome in [1], in assay [3], in [4] and in [5] was inactive. The Potency result in assay [2], in [6], in [7], in assay [8], in [9] and in assay [10] was “inactive” throughout. Also, the Potency result in [11] and in [19] was “inactive” in each case. Also, the Potency in [12] and in [13] was 3.35 µM (active) each time.
As for `C=Cc1cccc(CCl)c1`, the call in [1], in assay [3], in [4] and in assay [5] was inactive. Further, the Potency result in assay [2], in [6], in assay [7], in [8], in assay [9] and in assay [10] was “inactive” throughout. Further, the Potency result in assay [11], in assay [12], in assay [15] and in assay [19] was “inactive” each time.
`CCOC(=O)CCN(SN(C)C(=O)Oc1cccc2c1OC(C)(C)C2)C(C)C`: the result in [1], in [3], in [4] and in assay [5] was inactive. Moreover, the Potency result in assay [2], in assay [6], in [7], in assay [8], in assay [10] and in [11] was “inactive” each time. Also, the Potency entry in [15] and in [19] was “inactive” each time. Also, the Potency in [12] is 17.2 µM (active); in [13], 24.3 µM (active); in [14], 21.7 µM (active).
Regarding `Cc1cc(C2CC2)nc(Nc2ccccc2)n1`, the result in assay [1], in [3], in assay [4] and in assay [5] was inactive. The Potency entry in assay [2], in assay [6], in [7], in assay [8] and in [11] was “inactive” in each case. Moreover, the Potency was 24.3 µM (active) in [12], 30.6 µM (active) in [13] and 24.3 µM (active) in assay [14].
In the case of `CCCCc1ccccc1`, the outcome in assay [1], in assay [3], in assay [4] and in assay [5] was inactive. The Potency entry in assay [2], in assay [6], in assay [7], in assay [8], in assay [10] and in assay [11] was “inactive” in each case. Besides, the Potency result in assay [12], in [13] and in assay [19] was “inactive” in each case.
For the compound `CO/N=C(/C1=NOCCO1)c1ccccc1Oc1ncnc(Oc2ccccc2Cl)c1F`, the call in assay [1], in [3], in assay [4] and in [5] was inactive. Besides, the Potency entry in [2], in assay [6], in assay [7], in [8] and in [10] was “inactive” in each case. Further, the Potency is 0.0306 µM (active) in [12]; 0.0544 µM (active) in [13]; 0.0153 µM (active) in assay [14]; 6.91 µM (active) in assay [15]; 30.6 µM (active) in assay [19].
On to `CC(Cc1ccc(OCC(=O)O)cc1)NCC(O)c1csc(C(F)(F)F)n1` (stereo not given), for which the outcome in assay [1], in assay [3], in assay [4] and in [5] was inactive. The Potency result in [2], in [6], in [7], in assay [8], in [10] and in assay [11] was “inactive” throughout. Moreover, the Potency result in assay [12], in assay [13], in assay [14], in [15] and in assay [19] was “inactive” throughout.
Consider `CC[C@]1(O)CC[C@H]2[C@@H]3CCC4=CCCC[C@@H]4[C@H]3CC[C@@]21C`, for which the compound was called inactive in [1], in [3], in assay [4] and in assay [5]. Also, the Potency result in assay [2], in assay [6], in [7], in [8], in [15] and in assay [19] was “inactive” in each case. The Potency in [10] was 1.69 µM (active); in [11], 3.01 µM (active); in [12], 8.41 µM (active); in assay [13], 9.44 µM (active); in assay [14], 13.3 µM (active).
